This is one part of a sample in which hits are shown more often than they occur.
PD-1 reverse act = activators reversing PD-1 mediated T-cell inhibition, primary screen, luminescence, primary human CD4 T cells, PD-L1 beads; CellTiter-Glo 96 h; activation, % (concentration not given with the values); 29,000 tested, under 10 active; call rule not given here;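 note: 0% = median vehicle wells and 100% = positive control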
MITF inhib = inhibitors of MITF, primary screen, MITF inhibitor project, cell-based, luminescence; TRPM1 promoter luciferase, 24 h; inhibition, % (no concentration beside the values); hit rate 0.28% among 37,000; AID 2240, 2010; in the data active = inhibition above about 85%;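 note: human melanocyte line stably carrying TRPM1 promoter luciferase reporter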
Hedgehog inh = Hedgehog pathway signaling inhibitors, primary screen, luminescence, Shh-LIGHT2 cells, Gli-luciferase. Shh-LIGHT2 Gli-luciferase reporter, 30 h. inhibition, % (concentration not given with the values). hit rate 2.1% among 22,000. AID 2313, 2010;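 active = mean inhibition across valid replicates above about 65%, limit read from the data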;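 note: pathway switched on by Shh-conditioned medium diluted 1 in 25 in low serum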
YB-1 expression = inhibitors of YB-1 gene expression, primary screen, cell-based, fluorescence; U2OS, qRT-PCR YB-1 vs CDIP delta delta Cp, 16 h; hits give high values; zero = DMSO, each unit about twofold; delta delta Cp (YB-1 minus CDIP) (no concentration beside the values); hit rate 0.37% among 30,000; AID 434959, 2010;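 active = delta delta Cp rounded down to an integer at or above 3, about 3 SD of DMSO wells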;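 note: higher means less YB-1 transcript or more CDIP transcript relative to DMSO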
* hit, by the source's call; ? = inconclusive; / = not tested or not shown.

SMILES	PD-1 reverse act	MITF inhib	Hedgehog inh	YB-1 expression
C[C@@H]1CN([C@H](C)CO)C(=O)c2cccc(NC(=O)C3CCOCC3)c2O[C@@H]1CN(C)C(=O)NC1CCCCC1	/	-7	1	11*
Cc1noc(C)c1NC(=O)N(C)C[C@@H]1Oc2c(NC(=O)Nc3ccccc3)cccc2C(=O)N([C@H](C)CO)C[C@H]1C	0	-14	-31	-0.052
COC(=O)C1=C(C)NC(C)=C(C(=O)OCCCN2CCC(c3ccccc3)(c3ccccc3)CC2)C1c1cccc([N+](=O)[O-])c1 (stereo unspecified)	/	110*	72*	0.13
O=C(O)COc1cccc(-c2nc3ccccc3s2)c1	0	105*	/	/
C[C@H]1CN([C@@H](C)CO)C(=O)c2cccc(NC(=O)C3CCCCC3)c2O[C@H]1CN(C)S(=O)(=O)c1ccc(F)cc1	1	-12	82*	0.092
OC(COc1ccc(F)cc1)(c1ccc(Cl)cc1)c1ccc(Cl)cc1	-4	38	75*	-0.37
CC(C)NC(=O)Nc1ccc2c(c1)CC(=O)N([C@H](C)CO)C[C@H](C)[C@H](CN(C)S(C)(=O)=O)O2	/	-2	-13	-0.069
O=C1c2ccccc2-[n+]2ccc3c([nH]c4ccccc43)c21	-57	108*	?	-0.22
COc1ccc(C2OCC3C(c4cc(OC)c5c(c4)OCO5)OCC23)cc1OC (stereo unspecified)	-1	-31	-15	5*
Cc1oc2cc(OC(C)C)ccc2c(=O)c1-c1ccc2c(c1)OCCO2	0	-21	-14	6.9*
COc1cccc(C2C(C(=O)c3cc4ccccc4o3)C(=O)C(=O)N2c2nc(C)c(C)s2)c1OC (stereo unspecified)	3	-1	/	/
O=C1C(SCCO)=C(SCCO)C(=O)c2ccccc21	/	103*	104*	0.97
C[C@@H]1CN([C@H](C)CO)C(=O)c2cc(NC(=O)c3ccncc3)ccc2O[C@H]1CN(C)Cc1ccc(Cl)c(Cl)c1	2	-9	/	-0.24
CC(=O)C1C(=O)C2C3c4c[nH]c5cccc(c45)CC3C(C)(C)N2C1=O (stereo unspecified)	/	-36	25	-0.17
CCn1c(SCC(=O)Nc2ccc(Cl)c(Cl)c2)nnc1-c1ccc(Br)cc1	0	16	/	/
Cc1noc(C)c1S(=O)(=O)Nc1cccc2c1O[C@@H](CN(C)S(=O)(=O)c1ccc(Cl)cc1)[C@@H](C)CN([C@@H](C)CO)C2=O	/	4	106*	-0.075
C[C@H]1CN([C@@H](C)CO)C(=O)Cc2cc(NC(=O)Cc3cn(C)c4ccccc34)ccc2O[C@@H]1CN(C)C(=O)Nc1ccc(F)cc1	/	4	8	0.069
Cc1csc(NC(=O)CSc2nc(C34CC5CC(CC(C5)C3)C4)ccc2C#N)n1	1	63	75*	0.7
C[C@@H]1CN([C@@H](C)CO)C(=O)Cc2cc(NC(=O)Nc3cccc4ccccc34)ccc2O[C@@H]1CN(C)Cc1ccncc1	-5	-3	15	-0.25
CC(C)(C)c1ccc(NC(=O)CCSc2nnnn2-c2ccccc2)cc1	-3	-15	/	/
Cc1c(S(=O)(=O)c2ccc(Cl)cc2)csc1C(=O)N(c1ccccc1)S(C)=O (stereo unspecified)	0	25	88*	0.085
C[C@@H]1CN([C@H](C)CO)C(=O)c2cc(NC(=O)CCCN(C)C)ccc2O[C@H]1CN(C)Cc1ccc(-c2ccccc2)cc1	0	-1	-2	-0.54
Cc1ccc(S(=O)(=O)N(C)C[C@@H]2Oc3c(NC(=O)C4CCCCC4)cccc3C(=O)N([C@@H](C)CO)C[C@H]2C)cc1	/	0	-16	0.091
C[C@H]1CN([C@@H](C)CO)C(=O)c2cc(NC(=O)Nc3ccc(C(F)(F)F)cc3)ccc2O[C@@H]1CN(C)C(=O)Nc1ccc(F)cc1	-3	8	-9	0.073
C[C@@H]1CN([C@H](C)CO)C(=O)Cc2cc(NC(=O)Cc3cn(C)c4ccccc34)ccc2O[C@H]1CN(C)C(=O)Nc1ccc(C(F)(F)F)cc1	-2	22	83*	-0.11
Clc1ccc(Nc2ccc(-c3ccccc3)nn2)cc1	0	-65	/	-0.81
